Data on 40 molecules can be found in PubChem BioAssay (Tox21).

Results filed as inconclusive are left out. Active and inactive are the calls of the source. Calls come from the whole dose curve; as a rule, active = well fitted activation curve with a large enough effect in the signal ratio in the repeat runs (not every such curve was filed as active); inconclusive = weak or mixed curves, or effect the other way; inactive = no such curve, though single readings can be large or run the other way; the % refers to the signal ratio.
% is set by controls: 0 for no effect and ±100 for the full control effect; potency is the fitted concentration of half-maximal effect.

Glucocorticoid receptor (Homo sapiens), sequence (P04150 whole entry, looked up): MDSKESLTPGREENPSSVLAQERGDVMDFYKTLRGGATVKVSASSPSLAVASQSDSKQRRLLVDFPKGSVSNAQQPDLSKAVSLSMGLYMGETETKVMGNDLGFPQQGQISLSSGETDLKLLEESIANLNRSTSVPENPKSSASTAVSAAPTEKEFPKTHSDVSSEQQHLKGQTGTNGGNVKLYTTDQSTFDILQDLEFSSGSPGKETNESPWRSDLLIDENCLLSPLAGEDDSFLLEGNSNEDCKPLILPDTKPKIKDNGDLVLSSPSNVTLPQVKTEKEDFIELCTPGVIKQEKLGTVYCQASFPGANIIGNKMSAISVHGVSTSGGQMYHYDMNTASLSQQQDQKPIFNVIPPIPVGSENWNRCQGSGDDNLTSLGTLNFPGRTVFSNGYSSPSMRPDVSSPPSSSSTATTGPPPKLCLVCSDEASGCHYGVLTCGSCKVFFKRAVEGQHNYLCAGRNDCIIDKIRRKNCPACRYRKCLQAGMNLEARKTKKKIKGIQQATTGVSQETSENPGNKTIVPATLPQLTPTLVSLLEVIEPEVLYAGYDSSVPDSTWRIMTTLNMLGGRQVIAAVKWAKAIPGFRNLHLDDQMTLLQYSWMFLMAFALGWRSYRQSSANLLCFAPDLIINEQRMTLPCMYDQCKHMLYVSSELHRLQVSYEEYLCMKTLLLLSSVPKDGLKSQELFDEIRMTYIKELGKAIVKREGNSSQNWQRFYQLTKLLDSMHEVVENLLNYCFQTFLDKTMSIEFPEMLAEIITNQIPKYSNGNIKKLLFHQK

In this experiment the target is Glucocorticoid receptor (Homo sapiens) (UniProt P04150). The experiment can be described thus: qHTS assay to identify small molecule agonists of the glucocorticoid receptor (GR) signaling pathway (AID 720691). Particulars: GR-bla HeLa, beta-lactamase reporter ratio, 18 h; series mostly up to 62.4 µM; activation: at the top concentration. The source says:
U.S. Tox21 Program National Center for Advancing Translational Sciences [NCATS] NIH Chemical Genomics Center [NCGC] U.S. Environmental Protection Agency [EPA] National Institutes of Environmental Health Sciences [NIEHS] National Toxicology Program [NTP] U.S. Food and Drug Administration [FDA] Tox21 Assay Overview: The Glucocorticoid receptor (GR) is one of the members of the nuclear receptor family of ligand-dependent transcription factors. GR plays a critical role in carbohydrate, protein and lipid metabolisms and programmed cell death. CellSensor GR-bla HeLa cell line (Invitrogen) contains a beta-lactamase reporter gene under the control of the glucocorticoid response element stably integrated into HeLa cells, a cervical cancer cell line that expresses glucocorticoid receptor. The activation of the reporter gene under culture conditions can be detected by fluorescence intensity. This cell line has been used to screen the Tox21 10K compound library and to identify the compounds that activate the GR signaling.
Tox21 Assay Protocol Summary: The GR-bla HeLa cells were dispensed at 1500 cells/6 ul/well in 1536-well black wall/clear bottom plates using a Multidrop Combi (ThermoFisher Scientific, Waltham, MA) dispenser. After the assay plates were incubated at a 37 C/5% CO2 incubator for 4 hours, 23 nL of compounds dissolved in DMSO, positive controls or DMSO only was transferred to the assay plate by a pintool station (Kalypsys, San Diego, CA). The plates were incubated at 37 C for 18 hours. After 1 uL of LiveBLAzerTM B/G FRET substrate was added using a Flying Reagent Dispenser (Aurora Discovery, San Diego, CA), the plates were incubated at room temperature for 2 hours, and fluorescence intensity was measured by an Envision plate reader (PerkinElmer, Shelton, CT).
In general terms: In qHTS, concentration-response curves come from the screen itself.
In the case of `C/C=C1\[C@H]2C=C(C)C[C@]1(N)c1ccc(=O)[nH]c1C2`, the “activation” value is 6.3% (inactive).
As to `C=CC(C)CCC=C(C)C` (stereo not given), the “activation” value was 3.25% (inactive).
As to `CCCCCCCCCCCCSCCOCCO`, the “activation” value was 1.32% (inactive).
On the same count and under the same terms, then `COc1cccc([C@H](O)C2CCN(CCc3ccc(F)cc3)CC2)c1OC`, with 0.653% (inactive); and `CO[C@@H]1[C@@H](O[C@@H]2O[C@H](C)[C@@H](O[C@H]3C[C@@](C)(O)[C@@H](O)[C@H](C)O3)[C@H](N(C)C)[C@H]2O)[C@@H](CC=O)C[C@@H](C)[C@@H](O[C@@H]2CC[C@H](N(C)C)[C@@H](C)O2)/C=C/C=C/C[C@@H](C)OC(=O)C[C@H]1OC(C)=O`, with -3.87% (inactive); and `CCCCCCCCNC`, with 1.3% (inactive).
In the case of `CCN(CCCCOC(=O)c1ccc(OC)c(OC)c1)C(C)Cc1ccc(OC)cc1` (stereo not given), the “activation” value is 1.91% [at 29.2 µM] (inactive).
Same read-out and setting: with `CC[C@H](NC(C)C)[C@H](O)c1ccc(O)c2[nH]c(=O)ccc12` the figure was 1.38% (inactive); with `CC1=CC(=C(c2ccc(N)cc2)c2ccc(N)cc2)C=CC1=N`, -0.66% [at 6.9 µM] (inactive).
The same measure, in the same setting: then `CCCCCCCCCCCCCCCCC(=O)O`, with -5.49% (inactive); and `CCCCCCCCOCCCN`, with 2.16% (inactive).
Still for that read-out and setting: with `CC/C=C/CCO` the figure was -2.8% [at 79.2 µM] (inactive).
Take `CCCCCCCCCCCCCCCCN`: the “activation” value was -0.134% (inactive).
The same measure, in the same setting: with `CC(CN=Cc1ccccc1O)N=Cc1ccccc1O` (stereo not given) the figure was -1.95% (inactive); with `C/C(=C(\CCO)SS/C(CCO)=C(\C)N(C=O)Cc1cnc(C)nc1N)N(C=O)Cc1cnc(C)nc1N`, -0.151% (inactive); with `O=[N+]([O-])c1cccc(I)c1`, -0.957% (inactive).
Take `CCCCCCOC(=O)c1ccccc1`: the “activation” value is -3.56% (inactive).
The same measure, in the same setting: with `C=Cc1ccc(C=C)cc1` the figure was -2.19% [at 79.2 µM] (inactive).
In the case of `CCOC(C)OCC`, the Potency entry is “inactive”.
As for `O=[N+]([O-])c1ccccc1CCO`, the “activation” value was -4.57% [at 79.2 µM] (inactive).
Regarding `CC(=O)c1ccc(Cl)c(Cl)c1Cl`, the “activation” value was -4.65% (inactive).
With `CC(=O)OCC(=O)[C@@]1(O)CC[C@H]2[C@@H]3CCC4=CC(=O)C=C[C@]4(C)[C@@]3(F)[C@@H](O)C[C@@]21C`, the Potency was 12.9 nM (active).
Regarding `O=C(O)c1ccccc1-n1cc(C(=O)O)c(=O)c2cc(Nc3c(F)cc(F)cc3Cl)c(Cl)cc21`, the “activation” value was -0.137% (inactive).
On the same count and under the same terms, then `C=CC(=O)OCCCCCCCCCC`, with 1.48% (inactive); and `CCCN(C1CCN(C(=O)C2CCNCC2)CC1)[C@@H]1CCc2ccc(OC)cc2C1`, with 2.25% (inactive).
Regarding `Clc1cccc(C(c2ccc3nc[nH]c3c2)n2ccnc2)c1` (stereo not given), the “activation” value was -1.57% (inactive).
Consider `CC(C)C/C=C(\C=O)c1ccccc1`, for which the “activation” value was -6.1% (inactive).
As for `CCOc1ccc2c(c1)C(C)CC(C)(C)N2` (stereo not given), the “activation” value was 0.153% (inactive).
On to `O=C(O)c1ccncc1`, for which the “activation” value was 1.4% [at 79.2 µM] (inactive).
Consider `CCCC(=O)OCCC(C)C`, for which the “activation” value is 0.9% (inactive).
As for `CCOC(=O)CC(O)(CC(=O)OCC)C(=O)OCC`, the “activation” value is 0.0442% (inactive).
`O=C(O)c1cc(C(=O)O)c(C(=O)O)cc1C(=O)O`: the “activation” value was 0.512% (inactive).
Same read-out and setting: with `CS(C)=O` the figure was -2.64% (inactive); with `CCC(C)CCCC(C)(C)O` (stereo not given), 0.0529% (inactive).
On the same count and under the same terms, with `CCc1ccc(C(=O)C(C)CN2CCCCC2)cc1` (stereo not given) the figure was 0.912% (inactive).
Same read-out and setting: with `O=c1[nH]nc(-c2ccc([N+](=O)[O-])o2)o1` the figure was 1.38% (inactive).
With `C/C(=C\C(C)CC(C)CC(C)C)C1CC(=O)OC1=O` (stereo not given), the “activation” value is -4.49% (inactive).
Regarding `Clc1cc(Cl)c2c(c1)N=C1CCCCCN1C2`, the “activation” value is -2.41% (inactive).
On the same count and under the same terms, then `CCCCCCCCCCCCSC#N`, with -4.77% (inactive).
On the same count and under the same terms, with `C1=COCCC1` the figure was 0.721% (inactive).
